Among all 2,300 compounds or so, about 430 (19%) were called active. Not all results are given here. Values without a mark were called inactive.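 Rule for the calls: active = mean activation across triplicates above the hit threshold derived in the original primary screen (cut at about 15% in these data); inactive = the rest.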

5-hydroxytryptamine receptor 2A (Mus musculus), sequence (P35363 whole entry, looked up): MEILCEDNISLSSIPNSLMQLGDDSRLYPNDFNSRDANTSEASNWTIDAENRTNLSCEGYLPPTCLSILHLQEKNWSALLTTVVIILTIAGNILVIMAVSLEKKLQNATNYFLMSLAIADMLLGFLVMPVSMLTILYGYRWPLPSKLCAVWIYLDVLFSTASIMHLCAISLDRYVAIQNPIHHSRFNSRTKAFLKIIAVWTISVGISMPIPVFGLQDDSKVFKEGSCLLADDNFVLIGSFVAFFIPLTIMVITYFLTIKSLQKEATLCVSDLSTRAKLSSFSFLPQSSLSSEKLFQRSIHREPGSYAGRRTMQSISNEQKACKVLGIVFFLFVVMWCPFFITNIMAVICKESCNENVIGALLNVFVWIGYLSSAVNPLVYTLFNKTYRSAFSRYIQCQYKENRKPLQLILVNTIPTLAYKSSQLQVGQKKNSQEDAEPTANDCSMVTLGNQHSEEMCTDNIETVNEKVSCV

This assay addresses 5-hydroxytryptamine receptor 2A (Mus musculus) (UniProt P35363). Briefly: mouse HTR2A agonists, beta-arrestin recruitment, confirmation, cell-based, luminescence, CHO-K1 PathHunter, triplicate (AID 624381). The conditions noted are these: at 7.6 µM, hits give high values, DMSO 0%, 30 µM serotonin 100%. On the technique in general: Activated receptors often draw arrestin, which recruitment assays turn into a signal.
Turning to `COCCN(Cc1cc2cc3c(cc2nc1Cl)OCO3)C(=O)c1cccc(C)c1`, the activation was 3.25%.

On to `CSc1nsc(SCC(=O)Nc2cc(C(=O)O)ccc2C)n1`, for which the activation was 1.2%.

For the compound `CN(C)[C@@H]1C(=O)C(C(N)=O)=C(O)[C@@]2(O)C(=O)C3=C(O)c4c(O)ccc(Cl)c4[C@@H](O)[C@H]3C[C@@H]12`, the activation is 40.1% (active).

For the compound `O=C1CCc2cc(S(=O)(=O)N3CCC(C(=O)NCc4ccccc4Cl)CC3)ccc2N1`, the activation is -6.01%.

As to `CCn1cc(C(=O)OCC(=O)Nc2cccc(C)c2)c(=O)c2ccc(C)nc21`, the activation was -1.9%.

With `Cc1ccc2nc(-c3ccncc3)cc(C(=O)Nc3ccncc3)c2c1`, the activation was 12.6%.

On to `CCn1c(SCC(=O)N2CCCC2=O)nc2ccccc21`, for which the activation was -2.49%.

On to `Cc1cc([N+](=O)[O-])ccc1NC1CCCC1`, for which the activation was 13.5%.

For `C=C1C(=O)OC2C1CCC(C)=CCCC1(C)OC21` (stereo not drawn), the activation was -6.24%.

Consider `CS(=O)(=O)c1ccc2nc(NC(=O)C3CCCCC3)sc2c1`, for which the activation is -0.86%.

Regarding `CC(=O)c1ccc(OCC(=O)N(C)C2CCS(=O)(=O)C2)cc1` (stereo not drawn), the activation is -3.74%.

With `COC(=O)c1ccc(CSc2nnc(NC(C)C)s2)cc1`, the activation is -5.43%.

For the compound `CCCN(CCc1ccccc1)C1CCc2c(O)cccc2C1` (stereo not drawn), the activation was 164% (active).

In the case of `COc1ccc(C(C)=O)cc1COC(=O)Cn1cnc2ccccc2c1=O`, the activation is 2.93%.

For `CO/N=C/CC(=O)c1ccc(OC)cc1`, the activation was -1.94%.

As for `Cc1ccc(NC(=O)CCOc2ccccc2)cc1S(=O)(=O)Nc1ccccc1Cl`, the activation is 3.02%.

With `COc1ccccc1Nc1nnc(SC(C)C(=O)NC2CC2)s1` (stereo not drawn), the activation is -1.26%.

On to `CC(Nc1ccccc1)c1cccnc1` (stereo not drawn), for which the activation was -3.04%.

For `COC(=O)Cn1nc(-c2ccccc2)c2cc(Cl)ccc21`, the activation was -5.87%.

For `Cc1cccnc1C(NC(=O)C1CCN(Cc2ccc(Cl)c(Cl)c2)CC1)c1ccc(Cl)cc1` (stereo not drawn), the activation is -7.94%.

Take `O=C(COC(=O)c1cc(S(=O)(=O)N2CCOCC2)ccc1F)NC1CC1`: the activation was -1.03%.

With `COC(=O)CC(=O)N1CCN(c2ccc(Cl)c(Cl)c2)CC1`, the activation is 13.8%.

With `CC(=O)N1c2ccc(S(=O)(=O)N3CCC(C(=O)NC4CCCCC4C)CC3)cc2CC1C` (stereo not drawn), the activation is -5.72%.

For the compound `FC(F)(F)COc1nc(N2CCCCC2)nc(N2CCNCC2)n1`, the activation was 8.3%.

Regarding `CCOc1ccc(/C(O)=C2\C(=O)C(=O)N(c3ccc(OC)cc3)C2c2ccccc2[N+](=O)[O-])cc1` (stereo not drawn), the activation was 1.71%.

For `Cc1cc(C)n(S(=O)(=O)c2cccc([N+](=O)[O-])c2)n1`, the activation is -4.03%.

Turning to `Nc1c(N(Cc2ccco2)C(=O)c2cccc(F)c2)c(=O)[nH]c(=O)n1Cc1ccccc1`, the activation was -0.68%.

In the case of `Cc1ccc(S(=O)(=O)N2CCN(c3ncnc4ccccc34)CC2)cc1`, the activation was 9.56%.

As for `O=C(CNCc1cccs1)Nc1cc(S(=O)(=O)N2CCCC2)ccc1Cl`, the activation was 50.6% (active).

With `COC(=O)c1cc(N2CCNCC2)nc2ccccc12`, the activation was 2.65%.

As for `CCOC(=O)c1ccc(NC(=O)Cn2cnc3cc(C)c(C)cc32)cc1`, the activation was -2.29%.

Regarding `O=C(O)C1C2C=CC(O2)C1C(=O)NCCc1cccc(Cl)c1` (stereo not drawn), the activation was 4.65%.

For the compound `COc1ccc(/C(=N\O)c2nccc3cc(OC)c(OC)cc23)cc1OC`, the activation is -3.02%.

Take `Cc1oc2cc(Br)c(O)c(Br)c2c1C(=O)c1ccccc1`: the activation is -2.71%.

For the compound `O=C1CC(c2cccc(Cl)c2)CC(O)=C1C=Nc1ccccc1` (stereo not drawn), the activation is -4.5%.

Regarding `O=C(Cc1ccccc1)n1nc(-c2ccccc2)nc1NCc1ccco1`, the activation was 4.58%.

As to `O=C(NCCCN1CCN(c2ccccc2F)CC1)C1CCC(=O)N1C1CCCCC1` (stereo not drawn), the activation is 41.4% (active).

For `Cn1c2c(c(=O)n(C)c1=O)C(c1ccc(O)cc1)Nc1ccccc1O2` (stereo not drawn), the activation is -3.78%.

For the origin of these results see PubChem BioAssay AID624381 (The Scripps Research Institute Molecular Screening Center, 2012).
